# Most compounds without a hit are left out; they make up all but 11% or so of the library.
# AmpC inh detg: AmpC beta-lactamase inhibition with detergent present | P00811 | AmpC hydrolysis of nitrocefin, absorbance 480 nm, 0.01% Triton | Potency, µM (series often up to 114 µM), for inactives: at the top dose activity change, negative = inhibition, most hits filed as inhibitors | hit rate 0.041% among 370,000 | AID 485294;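 note: 0% = no-compound wells and -100% = no-enzyme wells; nearly all actives have a fitted effect of over 25% in size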
# Target sequence (P00811 whole entry, looked up): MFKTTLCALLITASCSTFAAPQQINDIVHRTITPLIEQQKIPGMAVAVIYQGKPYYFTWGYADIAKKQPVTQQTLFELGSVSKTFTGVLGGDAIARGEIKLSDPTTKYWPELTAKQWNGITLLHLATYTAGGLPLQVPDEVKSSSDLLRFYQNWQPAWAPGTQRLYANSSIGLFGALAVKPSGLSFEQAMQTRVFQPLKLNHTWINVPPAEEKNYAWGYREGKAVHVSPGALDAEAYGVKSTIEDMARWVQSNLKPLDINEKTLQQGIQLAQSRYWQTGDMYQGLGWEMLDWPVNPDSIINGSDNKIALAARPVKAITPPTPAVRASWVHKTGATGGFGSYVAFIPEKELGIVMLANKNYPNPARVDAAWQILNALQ
#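 20 mM phosphate pH 7.0 + 0.01% (detergent screen) or 0.0001% Triton X-100; 5.3 nM AmpC reagent; cpd preinc 15 min RT; nitrocefin (800 uM stock) to start; A480 q20 s × 4 min; Activity was normalised to no-enzyme and no-compound control wells.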
# Pf growth 96h: inhibits malaria parasite growth, 96 h; Potency, µM (highest dose often 28.7 µM), inactives show at the top dose activity change, negative = inhibition, usual class: inhibitors; AID 504834; P. falciparum luciferase reporter growth, 96 h; hit rate 6.9% among 320,000
#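 Cell-based qHTS: luciferase-tagged P. falciparum in erythrocytes (2% hematocrit, 0.05% parasitemia final) incubated with compounds for 96 hours, 37 C, 5% CO2; luciferase detection reagent then added and luminescence measured.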
# AMA1 RON2 block: AMA1-RON2 (P. falciparum) interaction inhibition | AlphaScreen AMA1-biotinylated RON2 peptide binding | Potency, µM (titrated, usually from 58.2 µM), without a hit: at the highest dose activity change, negative = inhibition, usual class: inhibitors | hit rate 0.2% among 360,000 | AID 720542;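 note: 0% = vehicle wells and -100% = peptide control; nearly all actives have a fitted effect of over 45% in size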
#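 AMA1 (3D7) with his tag at 25 nM final met compounds first, then biotinylated RON2 peptide at 25 nM; detection used donor plus acceptor beads, 10 µg/mL apiece, read by AlphaScreen after 30 min at room temperature.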
# AmpC no deterg: AmpC beta-lactamase inhibition without detergent; P00811; AmpC nitrocefin hydrolysis, absorbance 480 nm, 0.0001% Triton; Potency, µM (top dose mostly 57.1 µM), inactives show at the highest dose activity change, negative = inhibition, usual class: inhibitors; hit rate 0.52% among 330,000; AID 485341;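 note: plate controls were no compound for no effect and no enzyme for full effect; nearly all actives have a fitted effect of over 20% in size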
#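 20 mM phosphate pH 7.0 + 0.01% (detergent screen) or 0.0001% Triton X-100; 5.3 nM AmpC reagent; cpd preinc 15 min RT; nitrocefin (800 uM stock) to start; A480 q20 s × 4 min; Activity was normalised to no-enzyme and no-compound control wells.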
# Pf growth 48h: inhibits P. falciparum growth in the first generation, 48 h. P. falciparum luciferase growth in erythrocytes, 48 h. Potency, µM (top dose mostly 28.7 µM), for the others: at the highest dose activity change, negative = inhibition, hits mostly inhibitors. hit rate 5.9% among 310,000
#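 A one-generation exposure of luciferase-tagged malaria parasites in RPMI 1640/Albumax erythrocyte culture, 37 C and 5% CO2. Inhibition is inferred from decreased luminescence after adding detection reagent.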
# HCV inh: inhibitors of hepatitis C virus infection; Huh7.5.1 HCVcc-Cre infection, luciferase reporter, 44 h; Potency, µM (top dose mostly 41.8 µM), without a hit: top-dose activity change, negative = inhibition, actives largely listed as inhibitors; hit rate 3.4% among 340,000; AID 651820
#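 A cell-based infection assay in which seeded cells (1,000 per well) receive test compound after 4 h, are inoculated with HCVcc-Cre at approximately 0.5 moi, and are incubated 44 h before luminescence detection.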
# * = called active by the depositor; ? = inconclusive; / = not tested or not shown; [ ] = remark or other dose. Calls come from the whole dose curve; as a rule, active = well fitted curve in the direction sought with a large enough effect; inconclusive = small, poorly fitted or top-dose-only effect, or another doubt; inactive = no such curve, though single readings can be large; an effect the other way counts as inactive or inconclusive. Unless noted, % is set by controls: 0 for no effect and ±100 for the full control effect; potency is the fitted concentration of half-maximal effect.
SMILES,AmpC inh detg,Pf growth 96h,AMA1 RON2 block,AmpC no deterg,Pf growth 48h,HCV inh
CCOc1cccc(-c2nn3c(-c4cc(C)[nH]n4)nnc3s2)c1,-11.1%,1.65µM*,9.0%,-5.0%,?,-29.4%
COc1cccc(NC(=S)/C(=C(\[O-])c2cc(C)n(-c3ccccc3F)c2C)[n+]2ccc(N(C)C)cc2)c1,1.8%,4.15µM*,-1.0%,35.6%,?,?
Cc1noc(C)c1COC(=O)c1ccc2c(c1)OCO2,-11.4%,7.38µM*,-2.8%,-15.8%,/,14.4%
C/C(=N\NC(N)=S)c1ccc(Cl)s1,?,?,9.2%,-21.1%,-14.5%,-10.4%
CCOC(=O)c1c(C)[nH]c(C)c1S(=O)(=O)N1CCC(C(=O)NCc2cccc(C)c2)CC1,0.0%,/,/,/,/,/
Cc1c(C)n(C)c2ccc(C(=O)NCCCN3CCCCC3C)cc12 (stereo not drawn),-1.1%,6.57µM*,-7.3%,25.7%,-21.7%,-8.0%
COc1cc(NC(=O)c2ccc([N+](=O)[O-])o2)ccc1NC(=O)c1cccs1,-8.4%,38.8%,-1.6%,-32.2%,?,?
Cc1cc(NC(=O)c2cc(-c3ccncc3)nc3ccccc23)ccc1Br,/,/,-15.0%,94.4%,/,8.91µM*
CN1C2CCC1/C(=C/c1ccccn1)C(=O)/C2=C\c1ccccn1,?,0.465µM*,2.5%,-12.3%,0.657µM*,3.55µM*
Cc1ccc(-c2ncccc2OC(=O)C23CC4CC(CC(C4)C2)C3)cc1,?,9.28µM*,-10.0%,-16.5%,?,3.9%
O=C(C[n+]1ccc2ccccc2c1)c1cccc2ccccc12,2.2%,47.8%,-12.5%,12.5%,?,?
Cn1c2cc(Br)sc2c2cnn(Cc3c(F)cccc3Cl)c(=O)c21,-11.4%,28.1%,/,-23.7%,3.0%,/
OC(c1ccccc1)c1ccncc1 (stereo not drawn),1.8%,-20.5%,9.8%,-12.9%,3.6%,12.5%
COc1ccccc1NS(=O)(=O)c1cc(C(=O)NCC(c2ccco2)N2CCCCC2)ccc1C (stereo not drawn),?,8.28µM*,55.6%,-15.1%,11.7µM*,?
COc1ccc(OC)c(-n2c(SCC(N)=O)nnc2-c2c[nH]c3ccccc23)c1,-13.9%,5.22µM*,4.5%,-10.0%,/,9.3%
CC1CCN(S(=O)(=O)c2ccc3c(c2)N(CC(=O)NC(C)C)C(=O)CS3)CC1,0.8%,/,/,/,/,/
CCn1cc(C(=O)O)c(=O)c2cc(F)c(N3CCN(C(=S)NC(=O)c4ccccc4C)CC3)cc21,-0.6%,?,57.4%,5.2%,?,5.5%
CN(C)c1ccc(CNC(=O)C2CCN(Cc3cc4ccccc4n3Cc3ccccc3)CC2)cc1,6.7%,/,/,/,/,/
COc1ccc(CCN(C)C(=O)/C=C/c2c(Cl)nc3ccccn23)cc1OC,-3.5%,?,-6.2%,-13.7%,11.7µM*,2.8%
CCCOc1ccc([C@@H]2C3CN(C(=O)OCC)CC=C3C(C#N)=C(N)C2(C#N)C#N)cc1OC (stereo partly drawn),-7.1%,/,3.2%,19.6%,5.86µM*,-19.7%
Cc1nc(-c2ccccc2)sc1-c1nc(-c2ccncc2)ncc1S(=O)(=O)c1ccccc1,-0.6%,1.65µM*,2.2%,0.8%,?,?
COc1cccc(C(=O)Nc2cc(NC(=O)c3cccs3)ccc2C)c1OC,4.0%,26.3%,-4.6%,-21.7%,18.9%,10µM*
CC1CCCCC12NC(=O)N(CC(=O)N1CCN(S(=O)(=O)/C=C/c3ccccc3)CC1)C2=O (stereo not drawn),-6.4%,?,-3.3%,71.7%,10.4µM*,9.8%
CC1=CC(C)(C)N2C(=O)C3(C(C#N)=C(N)OC4=C3C(=O)CC(C)(C)C4)c3c(C)c(C)cc1c32 (stereo not drawn),0.2%,4.15µM*,5.8%,175.6%,/,1.9%
CCC(C)(C)n1nnnc1C(c1cc2ccc(OC)cc2[nH]c1=O)N1CCN(C2CCCCC2)CC1 (stereo not drawn),-12.7%,/,16.1%,81.9%,10.4µM*,?
SMILES,AmpC inh detg,Pf growth 96h,AMA1 RON2 block,AmpC no deterg,Pf growth 48h,HCV inh
CCCCn1c(-c2ccc(Br)cc2F)nc2c1c(=O)[nH]c(=O)n2CC(C)C,4.2%,?,0.3%,-13.0%,10.4µM*,?
CC(COc1ccccc1)NC(C)C(O)c1ccc(O)cc1 (stereo not drawn),-13.2%,?,-3.3%,-30.7%,-14.4%,4.4%[8.37 µM]
O=C(O)CNC(=O)c1ccccc1I,/,12.4%,/,/,2.0%,/
CCCOc1ccc(NC(=O)CC2C(=O)N(CC)C(=S)N2CCCN2CCN(Cc3ccccc3)CC2)cc1 (stereo not drawn),?,4.15µM*,-20.1%,172.5%,?,?
COc1ccc2oc(=O)c(-c3csc(Nc4ccc(O)cc4)n3)cc2c1,-6.2%,-15.6%,-10.1%[11.6 µM],-24.7%,?,11.2µM*
CCN(CC(O)COc1ccc(OCC(O)CN(CC)C2CCCCC2)cc1)C1CCCCC1 (stereo not drawn),/,/,-0.9%,/,/,5.01µM*
COc1ccc(N2CCN(C(=O)CNC(=O)c3nn(-c4ccc(OC)cc4)c(=O)c4ccccc34)CC2)cc1,?,14.7µM*,-14.1%,98.7%,0.0%,-10.2%
Cc1ccc(OCC(=O)Nc2cccc(-c3nc4ccccc4s3)c2)cc1,6.7%,/,/,/,/,/
Cc1ccc(CNC(=O)Cc2ccc(NC(=O)N3CCSc4ncccc43)cc2)cc1,25.0%,/,/,/,/,/
Brc1ccc(-c2nc3ccccc3s2)s1,-10.2%,324.4%,48.0%,-18.6%,190.9%,1.9%
CC(=O)c1cn(CC(=O)Nc2ccccc2)c2ccccc12,-2.4%,/,5.1%,-26.5%,?,?
c1cnc2ccc(C(c3nnnn3C3CCCCC3)N3CCN4CCCC4C3)cc2c1 (stereo not drawn),?,/,1.4%,15.0%,?,-13.6%
O=C(/C=C/c1c(F)cccc1Cl)c1ccc(O)cc1,2.0%,?,-7.0%,-41.8%,3.8%,11.2µM*
Cc1cccn2c(CN[C@H]3CCCCNC3=O)c(C(=O)N3CCOCC3)nc12,6.1%,9.28µM*,12.6%,-6.2%,7.8%,3.3%
COc1ccc(C2C(=O)N(C3CCC(C)CC3)CC(=O)N2C2CCCC2)cc1OC (stereo not drawn),7.3%,/,/,/,/,/
O=[N+]([O-])c1ccc(N2CCN(S(=O)(=O)c3ccccc3)CC2)cc1NCc1ccco1,3.7%,13.1µM*,/,-17.5%,-19.8%,12.9%
CCOP(=O)(c1ccccc1)C(O)c1ccc(F)cc1 (stereo not drawn),-6.0%,7.38µM*,-9.2%[2.32 µM],-9.3%,-5.4%,4.2%
Cc1cccc(NC(=O)CSc2nc(=O)n(Cc3ccncc3)c3c2CCC3)c1C,-0.6%,/,/,/,/,/
